Screens deposited in PubChem BioAssay by National Center for Advancing Translational Sciences (NCATS).
FLuc modulator – inhibits or activates purified firefly luciferase, miR-21 counter-screen. 6.9% of 360,000 active. AID 588342. Potency, µM (titrated, usually from 57.5 µM), hits mostly inhibitors. P08659. purified FLuc, Km substrates, luminescence inhibition; also: nearly all actives have a fitted effect of over 55% in size
Target sequence (P08659 whole entry, looked up): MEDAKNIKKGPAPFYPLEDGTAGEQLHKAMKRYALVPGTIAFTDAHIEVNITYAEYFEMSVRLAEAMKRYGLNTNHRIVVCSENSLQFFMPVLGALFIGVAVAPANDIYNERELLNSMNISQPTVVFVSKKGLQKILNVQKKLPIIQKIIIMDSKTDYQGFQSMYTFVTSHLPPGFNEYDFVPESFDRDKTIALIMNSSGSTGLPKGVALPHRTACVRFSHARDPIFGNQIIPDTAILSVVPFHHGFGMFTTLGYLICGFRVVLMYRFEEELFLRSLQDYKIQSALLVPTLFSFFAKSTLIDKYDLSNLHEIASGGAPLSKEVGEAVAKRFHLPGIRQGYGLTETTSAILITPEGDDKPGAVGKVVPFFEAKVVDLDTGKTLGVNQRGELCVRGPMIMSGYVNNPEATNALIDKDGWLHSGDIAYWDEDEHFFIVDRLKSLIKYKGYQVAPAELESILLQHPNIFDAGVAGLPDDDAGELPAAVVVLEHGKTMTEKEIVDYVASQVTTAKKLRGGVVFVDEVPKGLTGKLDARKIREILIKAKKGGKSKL
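Purified P. pyralis luciferase, 10 nM final, with Km-level 10 uM D-luciferin and 10 uM ATP in 50 mM Tris acetate pH 7.5, 10 mM Mg acetate, 0.01% Tween-20, 0.05% BSA; 6-point qHTS titration about 60 µM downward; luminescence read.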
ELG1 genotox – inducers of genotoxicity in HEK293T ELG1-luciferase cells. HEK293T ELG1-luciferase reporter, luminescence, 16 h. Potency, µM (series often up to 46 µM), actives largely listed as activators. 1.3% of 330,000 active; also: nearly all actives have a fitted effect of over 60% in size
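ELG1-luciferase HEK293T cells, 2,000/well; compound pinned in; 16 hr, 37 °C, 5% CO2; ONE-Glo, 30 min RT; luminescence on CCD imager.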
NPC1 prom act – NPC1 promoter activation; Huh7 NPC1 promoter luciferase reporter, 24 h; Potency, µM (series often up to 9.22 µM), hits mostly activators; 2.4% of 320,000 active; also: nearly all actives have a fitted effect of over 60% in size
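Quantitative HTS used a cell-based reporter: Huh7 cells stably bearing the NPC1 promoter upstream of luciferase were treated with compounds for 24 h, and promoter activation was read as luminescence.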
Rab9 prom act – activates the Rab9 promoter. 2.8% of 320,000 active. AID 485297. Potency, µM (highest dose often 9.22 µM), hits mostly activators. Huh7 Rab9 promoter-luciferase reporter, luminescence, 24 h; also: nearly all actives have a fitted effect of over 60% in size
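Quantitative HTS format; Huh7 Rab9-luciferase reporter cells (1500/well) receive compound 2 h post-plating, incubate 24 h at 37 °C, then get luciferase reagent for 10 min before luminescence reading.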
KinaseGlo FLuc – blocks Kinase-Glo luciferase, a counter-screen artifact; Q27757; Kinase-Glo luciferase, ATP luminescence, 8 min; Potency, µM (top dose mostly 38.3 µM), usual class: inhibitors; 0.28% of 200,000 active; AID 1379; also: nearly all actives have a fitted effect of over 60% in size
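Inhibition of Kinase-Glo luciferase light generation was assessed at 10 uM ATP in pH 7.2 imidazole buffer, with luminescence measured after eight minutes at ambient temperature.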
SMN2 splice enh – enhancers of SMN2 splice variant expression. HEK293 SMN2-luciferase splicing reporter, luminescence, 30-36 h. Potency, µM (titrated, usually from 46.1 µM), hits mostly activators. 2.8% of 210,000 active; also: nearly all actives have a fitted effect of over 55% in size
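HEK293 cells carry an SMN2 minigene-luciferase reporter in which exon 7 inclusion puts luciferase in frame. Cells were seeded at 2000 cells/well, attached for 10-12 hours, then exposed to compounds for 30-36 hours at 37C before ONE-Glo luminescence.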
Each line names hits and unclear results; the compound was inactive in the other large screens. Rows were chosen to be rich in hits. Some 7.5% of all compounds tested hit in one or more screens of this group. Calls follow the shape of the dose curve; as a rule, active = well fitted curve in the direction sought with a large enough effect; inconclusive = small, poorly fitted or top-dose-only effect, or another doubt; inactive = no such curve, though single readings can be large; an effect the other way counts as inactive or inconclusive.

O=C(NCCCc1ccccc1)c1ccc(F)cc1	FLuc modulator 24µM, ELG1 genotox inconclusive, NPC1 prom act inconclusive, Rab9 prom act 1.8µM (no result: KinaseGlo FLuc, SMN2 splice enh)
COc1ccccc1NC(=O)CSc1nc(O)c(C/C=C/c2ccccc2)c(=O)[nH]1	FLuc modulator inconclusive (no result: ELG1 genotox, NPC1 prom act, Rab9 prom act, KinaseGlo FLuc)
CNC(=O)/C=C/c1cccc(C(F)(F)F)c1	none
Cc1ccccc1-c1cc(-c2ccccc2O)on1	FLuc modulator 1.9µM, ELG1 genotox inconclusive, NPC1 prom act inconclusive, Rab9 prom act inconclusive, SMN2 splice enh 7.1µM
COc1ccc(NC(=S)Nc2ccccc2)cc1	none
O=S(=O)(c1cccc(-c2cn3cc(Cl)ccc3n2)c1)N1CCOCC1	FLuc modulator inconclusive (no result: SMN2 splice enh)
COc1ccc(-c2[nH]ncc2/C=N\NC(=O)c2ccc(C(C)(C)C)cc2)cc1OC	FLuc modulator 1.3µM, SMN2 splice enh inconclusive
O=C1N/C(=N/Nc2ccccc2)S/C1=C\c1ccccc1	FLuc modulator 13µM, SMN2 splice enh inconclusive
Nc1nnc(-c2ccc(Cl)cc2Cl)s1	FLuc modulator 12µM, ELG1 genotox inconclusive, Rab9 prom act inconclusive (no result: SMN2 splice enh)
O=C(/C=C/Nc1ccccc1C(F)(F)F)c1ccco1	FLuc modulator 1.2µM, ELG1 genotox 2.9µM, NPC1 prom act 2µM, Rab9 prom act 0.71µM, SMN2 splice enh 10µM
CN(C)c1ccc(C(=O)n2nnc3ccccc32)cc1	FLuc modulator 0.13µM, ELG1 genotox inconclusive, KinaseGlo FLuc inconclusive
COc1ccccc1N1CCN(S(=O)(=O)CCNC(=O)CC2CCCCC2)CC1	none (no result: KinaseGlo FLuc, SMN2 splice enh)
COc1cc(CN2CCc3nc(Nc4ccc5c(c4)OCCO5)ncc3C2)cc(OC)c1OC	FLuc modulator 15µM (no result: ELG1 genotox, NPC1 prom act, Rab9 prom act, KinaseGlo FLuc, SMN2 splice enh)
COc1ccccc1C1=NOC(CN2C(=O)c3ccccc3S2(=O)=O)C1 (stereo unspecified)	FLuc modulator 8.5µM, ELG1 genotox inconclusive, NPC1 prom act 2.8µM, Rab9 prom act 4µM (no result: KinaseGlo FLuc, SMN2 splice enh)
CC(=O)c1ccc(OCCCC(=O)Nc2ccc3c(c2)OCCO3)cc1	none (no result: KinaseGlo FLuc, SMN2 splice enh)
Cc1ccc(C)c(N2CCN(C(=O)CCc3c(C)nn(-c4ccc(N5CCCC5)nn4)c3C)CC2)c1	none (no result: ELG1 genotox, NPC1 prom act, Rab9 prom act, KinaseGlo FLuc, SMN2 splice enh)
Cc1ccccc1C(=O)Nc1cccc(NC(=O)c2ccc(-c3ccc(Br)cc3)o2)c1	FLuc modulator 4.8µM
O=C(O)COc1ccc(Br)cc1/C=N\Nc1ccccn1	FLuc modulator inconclusive (no result: KinaseGlo FLuc, SMN2 splice enh)
CCOC(=O)Cn1cc(/C=N/N2C(=O)C3C4C=CC(C4)C3C2=O)c2ccccc21 (stereo unspecified)	FLuc modulator 15.1µM
Cc1ccccc1Oc1cccc(C(=O)/C(C#N)=C/N(C)C)c1	FLuc modulator inconclusive, ELG1 genotox inconclusive
Cc1cccc(C(=O)NNC(=O)c2ccc(Cl)cc2)c1O	FLuc modulator 10.7µM, ELG1 genotox 9.2µM, NPC1 prom act inconclusive, Rab9 prom act inconclusive, SMN2 splice enh 15.8µM
COc1ccc(Cl)cc1C(=O)Nc1cccnc1	none (no result: KinaseGlo FLuc, SMN2 splice enh)
CCOC(=O)c1cnc(N2CCN(c3ccc(C)cc3C)CC2)c2ccccc12	none (no result: ELG1 genotox, NPC1 prom act, Rab9 prom act, KinaseGlo FLuc, SMN2 splice enh)
Cc1cccc(C(=O)Nc2cccc(C(=O)N/N=C/c3ccc4c(c3)OCO4)c2)c1	FLuc modulator 1.9µM (no result: KinaseGlo FLuc, SMN2 splice enh)
Cc1onc(-c2ccccc2Cl)c1C(=O)NC(=S)Nc1ccc(C(C)(C)C)cc1	none (no result: KinaseGlo FLuc, SMN2 splice enh)
O=C(Cn1ncc(N2CCCC2)c(Cl)c1=O)c1ccc(Cl)cc1	FLuc modulator 21µM, ELG1 genotox inconclusive, NPC1 prom act 2.5µM, Rab9 prom act 1.4µM, SMN2 splice enh 13µM
CCOC(=O)CN1C(=O)S/C(=C/C=C/c2ccc(N(C)C)cc2)C1=O	FLuc modulator 4.8µM, ELG1 genotox inconclusive, NPC1 prom act inconclusive, Rab9 prom act 3.5µM, SMN2 splice enh inconclusive
Cc1ccc(C)c(-c2nc3ccc(N)cc3[nH]2)c1	FLuc modulator inconclusive, ELG1 genotox inconclusive
CCC(=O)Nc1ccc(C(=O)Nc2ccc(Br)cc2F)cc1	none (no result: SMN2 splice enh)
CCN(CC(=O)NCc1cccs1)C(=O)CCC(=O)c1ccc(F)cc1	none (no result: KinaseGlo FLuc, SMN2 splice enh)
CC(C)n1cc(CN2CCC(C(=O)Nc3ccc(Oc4ccccc4F)cc3)CC2)cn1	none (no result: KinaseGlo FLuc, SMN2 splice enh)
O=C(Cn1ncc2ccsc2c1=O)N1CCN(c2ccc(Cl)cc2)CC1	none (no result: ELG1 genotox, NPC1 prom act, Rab9 prom act, KinaseGlo FLuc)
CCOC(=O)Cc1csc(SCC(=O)N(CC(C)C)c2c(N)n(Cc3ccccc3)c(=O)[nH]c2=O)n1	none (no result: KinaseGlo FLuc, SMN2 splice enh)
CCC(=O)Nc1nnc(SCC(=O)Nc2cccc(Cl)c2)s1	none (no result: KinaseGlo FLuc, SMN2 splice enh)
CCOc1cc(-c2cc(C(=O)O)c3c(-c4ccccc4)[nH]nc3n2)ccc1O	FLuc modulator inconclusive (no result: ELG1 genotox, NPC1 prom act, Rab9 prom act, KinaseGlo FLuc)
O=C(N[C@H]1/C=C\[C@@H](O)CCCC1)OCc1ccccc1	ELG1 genotox 15µM (no result: FLuc modulator, NPC1 prom act, Rab9 prom act, KinaseGlo FLuc, SMN2 splice enh)
N#Cc1ccc(OCC(=O)Nc2cccc(S(=O)(=O)NC3=NCCCCC3)c2)cc1	FLuc modulator inconclusive (no result: KinaseGlo FLuc, SMN2 splice enh)
COc1cccc(/C=N/Nc2nccnc2Cl)c1O	FLuc modulator 2.7µM, ELG1 genotox 2.6µM, KinaseGlo FLuc 11µM
CSc1nc2ccc(NC(=O)CSc3nnc(N)s3)cc2s1	FLuc modulator 21µM, ELG1 genotox inconclusive
NC(=S)NNC(=O)c1cccc(Br)c1	none
Cc1nc2ccc(NC(=O)COc3ccccc3F)cc2s1	FLuc modulator inconclusive, ELG1 genotox inconclusive, Rab9 prom act inconclusive, SMN2 splice enh inconclusive
